According to PubChem BioAssay AID624354 (Sanford-Burnham Center for Chemical Genomics, 2012):
Screen size: about 360,000 compounds; about 3,800 (1.1%) were called active. The sample holds actives, similar compounds and a random draw of the others, so the mix is not that of the screen.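 How the source made its calls: active means compounds causing at least 50% loss of cell viability in the single-dose screen, relative to plate controls; inactive means the rest.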

Assay: viability loss with TRAIL in NB7+C8 cells, primary screen, TRAIL sensitizer project, cell-based, ATPlite luminescence (AID 624354)
Details: at 10 µM, active compounds read high

Compound | inhibition (viability loss, TRAIL sensitization)
CC1CN(C(=O)CCC(=O)NCCCN2CCC(Cc3ccccc3)CC2)c2cc(Cl)ccc2O1 (centres undefined) | 40.8% (inactive)
CCOC(=O)c1c(Cc2ccc(Cl)cc2)c[nH]c1C | -5.16% (inactive)
COc1cc(C=O)ccc1Oc1nnnn1-c1ccccc1 | 9.4% (inactive)
CC(=O)NNc1cc(=O)c2c(=O)n(C)c(=O)n(C)c2[nH]1 | 7.17% (inactive)
Fc1ccc2cnc(-c3ccccc3)cc2c1 | -5.36% (inactive)
CCOC(=O)C1CCCN(C(=O)c2ccc(N(C)C)cc2)CC1 (centres undefined) | -15.3% (inactive)
O=C(Cc1nc2ccccc2[nH]c1=O)c1ccc(Cl)cc1 | 60.2% (active)
Cc1ccc(C)c(S(=O)(=O)N2CCN(c3ncnc4sccc34)CC2)c1 | 66.5% (active)
COc1ccc(OC)c(/C=N/NC(=O)c2ccc[n+](CC(=O)c3ccccc3)c2)c1 | -13.4% (inactive)
Cc1nnc(SC(C(=O)Nc2cc(Cl)cc(Cl)c2)c2ccccc2)[nH]c1=O (centres undefined) | -3.74% (inactive)
Cc1ccc2nc(-c3ccc(Br)cc3)cn2c1 | 67.2% (active)
Cc1ccc(/C=N/NC(=O)C2=NNC(c3ccccc3)(c3ccccc3)C2)c(O)c1 | 20.2% (inactive)
Cc1cc(C)cc(OCc2nnc(SCC(=O)OC3CCCCC3)o2)c1 | -14.3% (inactive)
CCOC(=O)C(NS(=O)(=O)c1ccc(C)cc1)(C(F)(F)F)P(=O)(OCC(C)C)OCC(C)C (centres undefined) | 27.5% (inactive)
Cc1ccsc1C(=O)OCC(=O)c1cc(C)n(CC2CCCO2)c1C (centres undefined) | 75.4% (active)
O=[N+]([O-])c1c(NCCO)cc(Sc2nc3ccccc3s2)c2nonc12 | 20.4% (inactive)
Cc1ccc(S(=O)(=O)NCC2CCC(C(=O)N3CCOCC3)CC2)cc1 (centres undefined) | -6.3% (inactive)
O=C(NNS(=O)(=O)c1ccccc1)c1cnn(-c2ccc(Cl)cc2)c1C(F)(F)F | 18.4% (inactive)
Cc1cc2cc3c(cc2nc1SCC(=O)Nc1c(C)cccc1C)CCC3 | 3.78% (inactive)
Cc1ccc2cccc(OCCCOc3ccccc3CO)c2n1 | -4.7% (inactive)
CCOC(=O)C1=C(O)/C(=C/c2cc(C)n(-c3ccccc3)c2C)N=C1C | -20.2% (inactive)
COc1ccccc1-n1nnnc1S(=O)(=O)Cc1ccc(Cl)cc1 | 9% (inactive)
Cc1nc(N2CCCC2C(=O)O)c2oc3ccccc3c2n1 (centres undefined) | -12.2% (inactive)
Cc1ccc(S(=O)(=O)NNC(=S)NC(C)(C)C)cc1 | -2.34% (inactive)
